A number with no mark means an inactive call. Records with an inconclusive call do not appear. Entries that show only a call come without a potency. Active and inactive are the calls of the source. Unless noted, calls follow the shape of the dose curve; as a rule, active = well fitted curve in the direction sought with a large enough effect in the repeat runs; inconclusive = weak or mixed curves; inactive = no such curve, though single readings can be large; an effect the other way counts as inactive or inconclusive.
Legend:
[1] = qHTS assay for small molecule agonists of the p53 signaling pathway (AID 651631; calls by dose curve; also: nearly all actives have a fitted effect of over 15% in size)
In short: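 Readout was fluorescence from the LiveBLAzer FRET substrate, applied for 2 h at room temperature after 16 h compound exposure at 37 °C. Cells were the p53RE-bla HCT-116 line, with beta-lactamase driven by p53 response elements.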

[2] = qHTS assay for small molecules that induce genotoxicity in human embryonic kidney cells expressing luciferase-tagged ATAD5 (AID 651632); also: nearly all actives have a fitted effect of over 15% in size
In short: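 Cells were seeded at 2,000 per well, dosed with compound, and incubated 16 hr at 37C in 5% CO2. Luciferase activity was then quantified after a 30 min room-temperature incubation with Amplite.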

[3] = qHTS assay for small molecule agonists of the p53 signaling pathway - cell viability (AID 651633; calls by dose curve; also: series mostly up to about 83 µM; nearly all actives have a fitted effect of over 30% in size)
In short: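 p53RE-bla cells, seeded at 4,000 per well and rested 5 h at 37 C/5% CO2, received compounds in DMSO for 16 h at 37 C. CellTiter-Glo was then added, and luminescence was read after 30 min at room temperature to gauge cytotoxicity.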

[4] = qHTS assay for small molecules that induce genotoxicity in human embryonic kidney cells expressing luciferase-tagged ATAD5 - cell viability (AID 651634; calls by dose curve; also: nearly all actives have a fitted effect of over 25% in size)
In short: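 Cells (HEK293T, luciferase-tagged ATAD5) are seeded at 2,000 per well, dosed with compound or DMSO vehicle, and incubated 15.5 hr at 37C and 5% CO2. CellTiter-Fluor is added for 30 min before fluorescence is measured.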

[5] = qHTS assay for small molecule disruptors of the mitochondrial membrane potential - cell viability (AID 720634; calls by dose curve;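 also: human HepG2 liver cancer cells; series mostly up to about 83 µM; nearly all actives have a fitted effect of over 20% in size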)
In short: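 Cytotoxicity was measured by ATP quantitation in HepG2 wells that had first been treated with compound for 1 hr and stained with m-MPI dye; CellTiter-Glo incubation was 30 min at room temperature.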

[6] = qHTS assay for small molecule disruptors of the mitochondrial membrane potential (AID 720635); also: potency is read from the fitted curve at half-maximal effect
In short: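 HepG2 cells (2,000/well) attached overnight at 37C, then took compound for 1 hr at 37C, 5% CO2. Mito-MPS dye was added for 30 min; fluorescence was read at 490/535 nm (monomers) and 540/590 nm (aggregates).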

[7] = qHTS assay to test for compound auto fluorescence at 590 nm (red) in HepG2 cells (AID 720674)
In short: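 Intrinsic compound fluorescence in the red window (Ex/Em 540/590 nm) is measured in attached HepG2 cells exposed for 1 hr, DMSO vehicle as baseline, benchmarked to Rose Bengal sodium.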

[8] = qHTS assay to test for compound auto fluorescence at 535 nm (green) in HepG2 cells (AID 720675)
[9] = qHTS assay to test for compound auto fluorescence at 460 nm (blue) in HEK293 cells (AID 720678)
In short: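 Cells were seeded and left to adhere for 4-5 hr at 37C. Compounds were then pin-transferred. After an overnight incubation at 37C under 5% CO2, intrinsic fluorescence at 405/460 nm was measured and referenced to triamterene.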

[10] = qHTS assay to test for compound auto fluorescence at 590 nm (red) in HEK293 cells (AID 720679)
In short: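 Each well held 2,000 HEK293 cells in medium containing 10% dialyzed FBS. Following 4-5 hr attachment at 37C, 23 nL test compound or DMSO was added; plates sat overnight, and red fluorescence (540/590nm) was recorded.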

[11] = qHTS assay to test for compound auto fluorescence at 535 nm (green) in HEK293 cells (AID 720680)
[12] = qHTS assay to test for compound auto fluorescence at 460 nm (blue) in HEK293 cell free culture (AID 720681)
In short: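 Test compounds were pinned into cell-free culture medium (DMEM with 10% FBS) and fluorescence was read directly at Ex/Em 405/460 nm. Signals were expressed as fluorescence equivalents of triamterene, with DMSO vehicle as control.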

[13] = qHTS assay to test for compound auto fluorescence at 535 nm (green) in HEK293 cell free culture (AID 720682)
In short: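 Compounds were pin-transferred into cell-free DMEM with 10% FBS, and green fluorescence was read at excitation 485 nm and emission 535 nm. Intensities were expressed as fluorescein-equivalent values.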

[14] = qHTS assay to test for compound auto fluorescence at 590 nm (red) in HEK293 cell free culture (AID 720683)
In short: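 Tox21 10K library compounds were pinned into cell-free DMEM with 10% FBS and fluorescence was read at excitation 540 nm. Activity is expressed as Rose Bengal sodium equivalency.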

[15] = qHTS assay to test for compound auto fluorescence at 590 nm (red) in HepG2 cell free culture (AID 720684)
In short: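 Ex 540 / Em 590 nm read of compound in cell-free MEM (10% FBS). Rose Bengal sodium reference.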

[16] = qHTS assay to test for compound auto fluorescence at 460 nm (blue) in HepG2 cell free culture (AID 720685)
In short: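 Cell-free plates of MEM plus 10% FBS received 23 nL compound or DMSO vehicle; blue-channel (405/460 nm) intensity scored against triamterene as reference fluorophore.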

[17] = qHTS assay to test for compound auto fluorescence at 535 nm (green) in HepG2 cell free culture (AID 720686)
[18] = qHTS assay to test for compound auto fluorescence at 460 nm (blue) in HepG2 cells (AID 720687)
In short: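 Cells (2,000/well in MEM with 10% FBS) attached overnight at 37 C, then were exposed to compound or DMSO for 1 hr at 37 C, 5% CO2. Fluorescence read at Ex/Em 405/460 nm, expressed as triamterene-equivalent signal.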

[19] = target: Glucocorticoid receptor (Homo sapiens) (UniProt P04150); assay: qHTS assay to identify small molecule agonists of the glucocorticoid receptor (GR) signaling pathway (AID 720691; active = well fitted activation curve with a large enough effect in the signal ratio in the repeat runs, not every such curve was filed as active; the % refers to the signal ratio)
Chain of Glucocorticoid receptor (Homo sapiens) (P04150 whole entry, looked up): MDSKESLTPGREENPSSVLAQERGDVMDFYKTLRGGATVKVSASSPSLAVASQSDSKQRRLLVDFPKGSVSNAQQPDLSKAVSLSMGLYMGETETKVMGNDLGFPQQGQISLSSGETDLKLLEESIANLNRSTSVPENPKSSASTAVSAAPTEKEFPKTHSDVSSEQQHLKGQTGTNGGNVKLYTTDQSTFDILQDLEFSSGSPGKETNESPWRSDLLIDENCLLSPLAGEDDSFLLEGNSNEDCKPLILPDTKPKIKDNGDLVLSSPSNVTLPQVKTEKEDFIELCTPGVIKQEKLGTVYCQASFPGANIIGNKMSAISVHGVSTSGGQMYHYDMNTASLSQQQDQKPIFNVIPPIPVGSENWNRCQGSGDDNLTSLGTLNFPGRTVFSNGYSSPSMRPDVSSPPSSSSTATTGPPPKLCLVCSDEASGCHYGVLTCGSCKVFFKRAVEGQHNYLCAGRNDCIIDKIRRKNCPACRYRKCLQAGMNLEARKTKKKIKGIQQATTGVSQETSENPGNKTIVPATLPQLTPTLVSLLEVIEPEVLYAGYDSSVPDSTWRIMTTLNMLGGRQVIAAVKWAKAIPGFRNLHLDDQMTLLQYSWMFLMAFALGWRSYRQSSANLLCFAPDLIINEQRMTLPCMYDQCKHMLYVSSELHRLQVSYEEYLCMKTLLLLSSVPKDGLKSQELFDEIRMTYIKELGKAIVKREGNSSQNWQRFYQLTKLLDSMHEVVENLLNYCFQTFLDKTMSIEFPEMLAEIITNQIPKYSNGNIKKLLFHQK
In short: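 Steps: seed GR-bla HeLa cells, incubate 4 h at 37 C/5% CO2; pin-transfer DMSO-dissolved compounds; incubate 18 h at 37 C; add LiveBLAzer B/G FRET substrate; after 2 h at room temperature, measure fluorescence.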

[20] = target: Glucocorticoid receptor (Homo sapiens) (UniProt P04150); assay: qHTS assay to identify small molecule antagonists of the glucocorticoid receptor (GR) signaling pathway (AID 720692; active = well fitted inhibition curve with a large enough effect in the signal ratio in the repeat runs, not every such curve was filed as active; the % refers to the signal ratio)
In short: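 Antagonism was scored as loss of dexamethasone-driven (5 nM final) reporter signal in HeLa cells bearing a glucocorticoid response element–beta-lactamase construct, after 18 h compound exposure at 37 C and 2 h FRET substrate loading.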

| Compound | outcome [1] | outcome [2] | outcome [3] | Potency [4] | outcome [5] | Potency [6] | outcome [7] | outcome [8] | outcome [9] | outcome [10] | outcome [11] | outcome [12] | outcome [13] | outcome [14] | outcome [15] | outcome [16] | outcome [17] | outcome [18] | Potency [19] | outcome [20] |
| --- | --- | --- | --- | --- | --- | --- | --- | --- | --- | --- | --- | --- | --- | --- | --- | --- | --- | --- | --- | --- |
| CCCc1ccc(O)cc1 | inactive | inactive | inactive | inactive | inactive | 54.5 µM (active) | inactive | inactive | inactive | inactive | inactive | inactive | inactive | inactive | inactive | inactive | inactive | inactive | inactive | – |
| O=C(O)CSCC(=O)NC1CCSC1=O (centres undefined) | inactive | inactive | inactive | inactive | inactive | inactive | inactive | inactive | inactive | inactive | inactive | inactive | inactive | inactive | inactive | inactive | inactive | inactive | – | – |
| Cc1ncc([N+](=O)[O-])n1CC(C)O (centres undefined) | inactive | inactive | inactive | inactive | inactive | inactive | inactive | inactive | inactive | inactive | inactive | inactive | inactive | inactive | inactive | inactive | inactive | inactive | inactive | inactive |
| CCOC(=O)CC1(C)OCC(C)O1 (centres undefined) | inactive | inactive | inactive | inactive | inactive | inactive | inactive | inactive | inactive | inactive | inactive | inactive | inactive | inactive | inactive | inactive | inactive | inactive | – | – |
| O=C(Cn1ccnc1[N+](=O)[O-])NCc1ccccc1 | inactive | inactive | inactive | inactive | inactive | inactive | inactive | inactive | inactive | inactive | inactive | inactive | inactive | inactive | inactive | inactive | inactive | inactive | inactive | – |
| Nc1nnnn1-c1ccccc1 | inactive | inactive | inactive | inactive | inactive | inactive | inactive | inactive | inactive | inactive | inactive | inactive | inactive | inactive | inactive | – | inactive | inactive | inactive | inactive |
| CC(=O)O[C@H]1C[C@@H]2CC[C@@]1(C)C2(C)C | inactive | inactive | inactive | inactive | inactive | inactive | inactive | inactive | inactive | inactive | inactive | – | inactive | inactive | inactive | inactive | inactive | inactive | inactive | – |
| O=[N+]([O-])c1c(Cl)cc(Cl)cc1Cl | inactive | inactive | inactive | inactive | inactive | inactive | inactive | inactive | inactive | inactive | inactive | inactive | inactive | inactive | inactive | – | inactive | inactive | inactive | inactive |
| C[Si]1(C)O[Si](C)(C)O[Si](C)(C)O[Si](C)(C)O[Si](C)(C)O1 | inactive | inactive | inactive | inactive | inactive | inactive | inactive | inactive | inactive | inactive | inactive | – | inactive | inactive | inactive | – | inactive | inactive | inactive | inactive |
| N#CCC(=O)NN | inactive | inactive | inactive | inactive | inactive | inactive | inactive | inactive | inactive | inactive | inactive | inactive | inactive | inactive | inactive | inactive | inactive | inactive | inactive | inactive |
| COC(=O)c1cccc(Cl)c1 | inactive | inactive | inactive | inactive | inactive | inactive | inactive | inactive | inactive | inactive | inactive | – | inactive | inactive | inactive | inactive | inactive | inactive | – | – |
| Cn1nnc2c(C(N)=O)ncn2c1=O | inactive | inactive | inactive | inactive | inactive | inactive | inactive | inactive | inactive | inactive | inactive | inactive | inactive | inactive | inactive | – | inactive | inactive | – | – |
| CC(CO)(CO)CO | inactive | inactive | inactive | inactive | inactive | inactive | inactive | inactive | inactive | inactive | inactive | inactive | inactive | inactive | inactive | inactive | inactive | – | inactive | – |
| CC(C)=CCC/C(C)=C/COC=O | inactive | inactive | inactive | inactive | inactive | inactive | inactive | inactive | inactive | inactive | inactive | inactive | inactive | inactive | inactive | – | inactive | inactive | – | – |
| Nc1nc(-c2ccccc2)c(Br)c(=O)[nH]1 | inactive | inactive | inactive | inactive | inactive | inactive | inactive | inactive | inactive | inactive | inactive | – | inactive | inactive | inactive | – | inactive | inactive | inactive | – |

— PubChem BioAssay (Tox21)
